Cytotoxicity call data for 40 compounds are collected here from the antibiotic and cytotoxicity screens of Wong et al. (2023).

Among all 39,000 compounds or so, about 3,300 (8.5%) were called active. Shown is part of a subset that was picked to be rich in actives.

The subject of this assay is HepG2. The experiment in a line: cytotoxicity call (relative viability < 0.9). Particulars: 10 µM.
For `C[C@H](CO)N1C[C@H](C)[C@@H](CN(C)Cc2ccc(Oc3ccccc3)cc2)Oc2c(NS(=O)(=O)c3ccc(F)cc3)cccc2C1=O`, the cytotoxicity call was “inactive”.

On to `Cc1ccc(S(=O)(=O)N(C)C[C@@H]2OCCCC[C@H](C)Oc3ccc(NC(=O)c4ccccc4)cc3C(=O)N([C@H](C)CO)C[C@H]2C)cc1`, for which the cytotoxicity call was “active”.

For the compound `COc1ccc([Si](C)(C)[C@H]2[C@H](CC(=O)N3CCC[C@H]3CO)O[C@@]3(C(=O)N(Cc4ccc(N5C(=O)c6cccc7cccc5c67)cc4)c4ccccc43)[C@@H]2C)cc1`, the cytotoxicity call was “inactive”.

As for `CCCC[C@@H](O)c1ccccc1`, the cytotoxicity call was “inactive”.

Regarding `C[C@H](CO)N1C[C@H](C)[C@@H](CN(C)Cc2ccc(-c3ccccc3)cc2)Oc2ccc(NS(=O)(=O)c3ccc(Cl)cc3)cc2CC1=O`, the cytotoxicity call is “inactive”.

On to `C[C@H](CO)N1C[C@H](C)[C@H](CN(C)S(=O)(=O)c2ccccc2)OCCCC[C@H](C)Oc2ccc(NC(=O)NC3CCCCC3)cc2C1=O`, for which the cytotoxicity call was “active”.

Take `Cc1ccccc1S(=O)(=O)N1C[C@H](O)COC[C@H]2O[C@@H](CC(=O)N3CCC(Cc4ccccc4)CC3)CC[C@@H]21`: the cytotoxicity call was “active”.

For the compound `Cc1noc(C)c1S(=O)(=O)Nc1ccc2c(c1)CC(=O)N([C@@H](C)CO)C[C@H](C)[C@@H](CN(C)Cc1ccc(C(=O)O)cc1)O2`, the cytotoxicity call is “inactive”.

`C[C@@H]1CN([C@H](C)CO)C(=O)c2cc(NC(=O)Nc3ccc(F)cc3)ccc2O[C@@H]1CN(C)Cc1ccc(-c2ccccc2)cc1`: the cytotoxicity call is “active”.

For `C[C@@H]1CCCCO[C@H](CN(C)Cc2ccc(C(F)(F)F)cc2)[C@H](C)CN([C@H](C)CO)C(=O)c2cc(NC(=O)NC3CCCCC3)ccc2O1`, the cytotoxicity call was “active”.

On to `C/N=C1/S[C@@H]2CS(=O)(=O)C[C@@H]2N1C`, for which the cytotoxicity call was “inactive”.

As to `C[C@@H]1CCCCO[C@@H](CN(C)C(=O)Nc2ccccc2)[C@@H](C)CN([C@@H](C)CO)C(=O)c2cc(NC(=O)CCC(F)(F)F)ccc2O1`, the cytotoxicity call was “inactive”.

For `C[C@@H]1CCCCO[C@@H](CN(C)S(=O)(=O)c2ccccc2)[C@@H](C)CN([C@@H](C)CO)C(=O)c2cc(NC(=O)Nc3cccc4ccccc34)ccc2O1`, the cytotoxicity call is “inactive”.

As to `Cl.O=c1n(CCCN2CCN(c3cccc(Cl)c3)CC2)nc2ccccn12`, the cytotoxicity call was “inactive”.

Regarding `COCCOC(=O)C1=C(C)NC(C)=C(C(=O)OCC=Cc2ccccc2)C1c1cccc([N+](=O)[O-])c1` (stereo not given), the cytotoxicity call was “active”.

For `C[C@@H]1CCCCO[C@H](CN(C)Cc2ccncc2)[C@H](C)CN([C@H](C)CO)C(=O)c2cc(NC(=O)Nc3ccc(C(F)(F)F)cc3)ccc2O1`, the cytotoxicity call is “active”.

Take `C[C@H](CO)N1C[C@H](C)[C@@H](CN(C)Cc2ccc(Cl)c(Cl)c2)Oc2ccc(NC(=O)Nc3ccccc3)cc2CC1=O`: the cytotoxicity call is “inactive”.

Turning to `O=C(C[C@H]1C[C@H]2c3cc(NC(=O)NC4CCCC4)ccc3O[C@H]2[C@H](CO)O1)NCc1ccc2c(c1)OCO2`, the cytotoxicity call was “inactive”.

As for `C[C@@H]1CCCCO[C@@H](CN(C)CC2CC2)[C@@H](C)CN([C@H](C)CO)C(=O)c2cc(NC(=O)Nc3cccc4ccccc34)ccc2O1`, the cytotoxicity call is “inactive”.

Consider `COc1ccc(CN(C)C[C@H]2OCCCC[C@H](C)Oc3ccc(NS(=O)(=O)c4ccc(F)cc4)cc3C(=O)N([C@H](C)CO)C[C@H]2C)cc1`, for which the cytotoxicity call was “inactive”.

As to `Cc1noc(C)c1S(=O)(=O)Nc1ccc2c(c1)CC(=O)N([C@H](C)CO)C[C@@H](C)[C@H](CN(C)Cc1ccc(Oc3ccccc3)cc1)O2`, the cytotoxicity call is “inactive”.

As to `C[C@@H](CO)N1C(=O)[C@@H]2[C@H]3C(=O)OCCC=C[C@H]3O[C@]23C=CCN(Cn2nnc4ccccc42)C(=O)[C@@H]13`, the cytotoxicity call is “inactive”.

For the compound `CC(C)NC(=O)Nc1ccc2c(c1)C(=O)N([C@@H](C)CO)C[C@H](C)[C@@H](CN(C)S(=O)(=O)c1cccs1)O2`, the cytotoxicity call is “inactive”.

With `Nc1ncccc1O`, the cytotoxicity call was “inactive”.

As to `C[C@H](CO)N1C[C@H](C)[C@H](CN(C)Cc2ccc(-c3ccccc3)cc2)Oc2ccc(NC(=O)CCC(F)(F)F)cc2CC1=O`, the cytotoxicity call was “inactive”.

Turning to `Cc1noc(C)c1S(=O)(=O)N(C)C[C@H]1OCCCC[C@H](C)Oc2ccc(NC(=O)Nc3ccccc3)cc2C(=O)N([C@H](C)CO)C[C@H]1C`, the cytotoxicity call is “inactive”.

For the compound `O=C1CNCCN1C1CCCC1`, the cytotoxicity call was “inactive”.

For the compound `C[C@H](CO)N1C[C@H](C)[C@@H](CN(C)S(=O)(=O)c2cccs2)Oc2ccc(NC(=O)Nc3cccc4ccccc34)cc2C1=O`, the cytotoxicity call is “inactive”.

`Cc1cccnc1[C@@H](NC(=O)C1CCN(CCOc2ccc(Cl)cc2Cl)CC1)c1ccc(F)cc1`: the cytotoxicity call is “inactive”.

Consider `C[C@@H]1CCCCO[C@H](CN(C)S(=O)(=O)c2ccc(Cl)cc2)[C@@H](C)CN([C@@H](C)CO)C(=O)c2cc(NC(=O)C3CCCCC3)ccc2O1`, for which the cytotoxicity call is “inactive”.

As for `C[C@H](CO)N1C[C@H](C)[C@@H](CN(C)Cc2ccccc2)OCCCC[C@H](C)Oc2ccc(NC(=O)NC3CCCCC3)cc2C1=O`, the cytotoxicity call was “inactive”.

Turning to `O=C(O)c1cc(O)c2cccc(O)c2n1`, the cytotoxicity call was “inactive”.

Regarding `O=C(NCCCN1CCOCC1)Nc1ccc(Cc2ccc(NC(=O)NCCCN3CCOCC3)cc2)cc1`, the cytotoxicity call is “inactive”.

In the case of `Cc1ccc(S(=O)(=O)Nc2cccc3c2O[C@H](CN(C)Cc2ccc(Oc4ccccc4)cc2)[C@@H](C)CN([C@@H](C)CO)C3=O)cc1`, the cytotoxicity call was “inactive”.

As for `CCOC(=O)CN1C(=O)c2ccccc2C1=O`, the cytotoxicity call was “inactive”.

Consider `Fc1ccc(-c2nc3c4ccccc4c4ccccc4c3[nH]2)cc1`, for which the cytotoxicity call was “active”.

For the compound `C[C@@H]1CCCCO[C@H](CN(C)S(=O)(=O)c2ccc(F)cc2)[C@H](C)CN([C@H](C)CO)C(=O)c2cc(NC(=O)NC3CCCCC3)ccc2O1`, the cytotoxicity call was “inactive”.

As for `COc1ccc2c(c1)n(CCN)c(=O)n2C(=O)[C@@H]1C[C@H](C)CC[C@H]1C(C)C`, the cytotoxicity call is “active”.

`CC1=NCCC2c3ccc(O)cc3NC12` (stereo not given): the cytotoxicity call was “active”.

For `CCN(CC)CCNc1ccc(COc2ccccc2/C=C(C)/C=C/C(=O)NO)c2sc3ccccc3c(=O)c12`, the cytotoxicity call was “inactive”.
